# Assay outcomes as filed in PubChem.
# Casp6 inh: inhibitors of human caspase-6; AID 686996; purified caspase-6, Z-VEID-R110 cleavage fluorescence; inhibition, % at 12.5 µM; 0.53% of 350,000 active;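 active = mean inhibition across replicates at least about 35%, with every replicate also reaching that limit, limit read from the data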;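 note: 0% = median of neutral control wells and 100% = no fluorescence left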
# ERAP1 inh: blocks human ERAP1 aminopeptidase activity; AID 652197; 0.15% of 340,000 active; Q9NZ08; recombinant ERAP1, Leu-AMC fluorescence, 60 min; inhibition, % at 10.7 µM;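 active = mean replicate inhibition of at least 30%, or all replicates individually reaching that 30% level; inactive = mean below 30% and not every replicate reaching it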;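 note: 0% = neutral control wells and 100% = L-leucinethiol positive control wells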
# SIRT5 block: blocks human SIRT5 desuccinylation of peptide; Q9NXA8; 1.1% of 330,000 active; Purified SirT5, succinyl-peptide AMC, trypsin-coupled fluorescence; inhibition, % at 15 µM; AID 652115; in the data active = inhibition above about 15%
# Target sequence (Q9NXA8 whole entry, looked up): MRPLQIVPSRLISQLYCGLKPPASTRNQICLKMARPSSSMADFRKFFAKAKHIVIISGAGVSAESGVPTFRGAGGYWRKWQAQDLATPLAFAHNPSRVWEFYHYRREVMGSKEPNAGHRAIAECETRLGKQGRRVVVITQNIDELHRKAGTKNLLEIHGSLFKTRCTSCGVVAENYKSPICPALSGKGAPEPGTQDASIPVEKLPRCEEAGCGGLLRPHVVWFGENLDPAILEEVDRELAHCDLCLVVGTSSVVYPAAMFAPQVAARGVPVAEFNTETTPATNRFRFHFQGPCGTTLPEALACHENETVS
# FGF22 binding: shifts melting point of recombinant human FGF22. Q9HCT0. recombinant FGF22 thermal shift, SYPRO orange fluorescence; percent of sucrose octasulfate shift, DMSO zero. activity (Tm shift, normalised), % at 9.99 µM. 1.5% of 340,000 active;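 active = mean Tm shift, scaled 0 neutral to 100 positive control, at about 1.3% or above, every replicate too, limit read from the data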
# Target sequence (Q9HCT0 whole entry, looked up): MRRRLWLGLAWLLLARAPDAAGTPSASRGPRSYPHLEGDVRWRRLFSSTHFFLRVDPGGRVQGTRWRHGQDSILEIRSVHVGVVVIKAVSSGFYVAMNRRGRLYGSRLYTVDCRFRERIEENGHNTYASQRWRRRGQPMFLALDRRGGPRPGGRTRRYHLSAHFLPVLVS
# * marks the source's active call; other numbers are inactive results; x = not tested or not shown. Hits are enriched below; roughly 3.1% of the tested compounds scored in any of these assays.
SMILES,Casp6 inh,ERAP1 inh,SIRT5 block,FGF22 binding
CN1C(=O)c2cc(NC(=O)C3CCOCC3)ccc2OC[C@@H]2O[C@H](CC(=O)NCC3CCCCC3)CC[C@@H]21,4.5,3.1,2.5,-0.2
C[C@@H]1CCCCO[C@H](CN(C)S(=O)(=O)c2ccccc2)[C@H](C)CN([C@@H](C)CO)C(=O)c2cc(NS(=O)(=O)c3ccc(F)cc3)ccc2O1,-1.7,-0.8,8.2,-0.2
CCCCCCSc1cc(-c2nc3cnccn3c2NCCCC)ccc1OC,5.3,-7.1,26.5*,x
COC(=O)C[C@H]1CC[C@@H]2[C@H](COC[C@@H](O)CN2S(=O)(=O)c2ccccc2OC)O1,x,x,x,-0.3
CN(C(=O)Cn1c(Cl)nc2c1c(=O)n(C)c(=O)n2C)C1CCS(=O)(=O)C1 (stereo not given),1.0,82.7*,-2.3,0.2
C[C@@H]1CN([C@@H](C)CO)C(=O)c2cccc(NC(=O)Nc3ccc(F)cc3)c2O[C@@H]1CN(C)S(=O)(=O)c1ccccc1,x,-0.7,-1.8,0.1
C[C@@H]1CN([C@@H](C)CO)C(=O)c2cc(NC(=O)CCCCCC(=O)Nc3ccccc3N)ccc2O[C@@H]1CN(C)Cc1ccncc1,-1.3,1.7,x,-0.2
CCOC(=O)CSc1ccc(C(=O)N2CCN(C)CC2)cc1[N+](=O)[O-],-2.3,1.5,-4.6,43.3*
C[C@@H]1CN([C@@H](C)CO)S(=O)(=O)c2ccc(C#CC(C)(C)O)cc2O[C@H]1CN(C)CC1CCCC1,2.7,0.2,1.6,-0.3
CCOc1ccc(Nc2nc(N3CCOCC3)nc(N3CCOCC3)n2)cc1,41.4*,2.8,2.3,0.1
CN(C)C(=O)c1cccc(-c2ccc([C@@H]3[C@H](CO)N4C(=O)CN(C(=O)C5CC5)C[C@@H]34)cc2)c1,2.2,2.2,19.1*,x
C[C@@H]1CN([C@@H](C)CO)C(=O)c2cc(C3=CCCC3)cnc2O[C@@H]1CN(C)C(=O)Nc1cccc(F)c1,-2.2,-3.9,-0.9,0.0
O=C(C[C@H]1CC[C@H](NC(=O)Nc2cccc(F)c2)[C@H](CO)O1)NCC1CCCCC1,-0.8,-3.1,-3.0,0.1
O=C1OCC2=C1C(c1ccc(F)cc1)c1cc3c(cc1N2)OCO3 (stereo not given),0.8,-0.2,-1.8,43.5*
Cc1c(Cl)cccc1NC(=O)CSc1sc2c(O)cc(=O)[nH]c2c1C#N,33.5,-2.4,6.4,40.9
Cc1ccc(OCC(=O)Nc2ccc(S(=O)(=O)NC3=NCCCCC3)cc2)cc1,4.1,-0.8,8.1,0.1
O=C(O)c1ccc(CSc2nc3ccc(NC(=O)c4ccccc4C(=O)O)cc3s2)cc1,26.9,-2.6,17.1*,x
COCC(=O)N(C)C[C@@H]1Oc2cc(C3=CCCC3)ccc2S(=O)(=O)N([C@H](C)CO)C[C@@H]1C,x,x,-1.1,-0.2
S=C(Nc1ccccc1)Nc1ccccn1,0.8,2.9,x,0.1
O=C(COc1ccccc1)NCC(=O)N/N=C/c1ccc(O)cc1O,-5.7,1.3,-1.2,42.4
O=C(NC1CCCCC1)[C@H]1[C@H](CO)[C@H]2Cn3c(cccc3=O)[C@@H]1N2CC1CCCCC1,1.7,-3.3,1.6,x
COc1ccc(C(=O)NC2CC3CCCC(C2)N3Cc2ccccc2)c(OC)c1 (stereo not given),-14.9,0.9,23.7*,-0.1
COc1ccc(Cl)cc1NC(=O)CCN1C(=O)NC(C)(C)C1=O,1.3,-4.7,12.0,-0.3
CCNC(=O)C[C@@H]1CC[C@H]2[C@@H](COc3ccc(NC(=O)c4ccc(F)cc4)cc3C(=O)N2C)O1,-3.9,2.6,-1.4,-0.2
O=C(C[C@H]1C[C@@H]2c3cc(NC(=O)NC4CCCCC4)ccc3O[C@@H]2[C@@H](CO)O1)NCc1ccccc1,-2.1,5.0,0.5,0.1
SMILES,Casp6 inh,ERAP1 inh,SIRT5 block,FGF22 binding
CC1CCC(NC(=O)C2CCN(S(=O)(=O)c3ccc4nc5c(c(C(=O)O)c4c3)CC(C)CC5)CC2)CC1 (stereo not given),21.3,3.7,2.8,43.2*
CCCCCCn1cc(C(=O)OCC)c(=O)c2cc(F)c(F)cc21,0.8,18.4,2.5,0.0
COC(=O)C1CCN(C(=O)c2cc(-c3ccco3)nc3ccccc23)CC1,57.7*,5.1,-21.1,0.0
Cc1nc2cc(NC(=O)CCS(=O)(=O)c3ccccc3)ccc2s1,-1.0,1.3,-1.2,43.6*
C[C@H](O)C#Cc1cnc2c(c1)C(=O)N([C@H](C)CO)C[C@H](C)[C@@H](CN(C)CC1CCCC1)O2,-6.9,-10.8,21.3*,-0.1
Cn1cnc(CCNC(=O)C[C@@H]2CC[C@@H]3[C@H](COC[C@H](O)CN3C(=O)C3CCCC3)O2)c1,29.4,0.0,23.9*,0.1
Cn1c(=O)c2c(ncn2CC(=O)OCC(=O)c2ccc(OC(F)F)cc2OC(F)F)n(C)c1=O,54.6*,-0.9,-0.7,-0.3
Cc1ccc2cc(N)ccc2n1,61.5*,2.1,x,0.4
CCOC(=O)c1cc2ccc3ccccc3c2oc1=O,-1.1,-466.2,23.7*,-0.3
COc1ccc(C(=O)N2N=C(c3cccc(OC)c3)CC2(O)C(F)(F)F)cc1 (stereo not given),1.3,3.5,-2.4,0.2
COc1ccc(CCC(=O)Nc2ccc3c(c2)OCO3)cc1,3.9,0.6,-1.3,-0.2
Cc1ccccc1Nc1nc(N2CCOCC2)nc(N2CCOCC2)n1,2.5,0.2,-7.8,-0.3
CN1C(=O)c2cc(NC(=O)C3CCCCC3)ccc2OC[C@@H]2O[C@H](CC(=O)NCC3CCCCC3)CC[C@H]21,2.5,3.7,8.0,-0.5
Cc1ccc(C(=O)N/N=C/C=C/c2ccccc2)cc1,2.5,1.1,x,0.1
Cc1ccccc1CN(C)C(=O)COC(=O)CSc1ccc([N+](=O)[O-])cc1,71.0*,7.1,2.0,-0.3
CCCC(=O)Nc1ccc2c(c1)OC[C@@H](C)N(Cc1ccc(F)cc1)C[C@@H](C)[C@H](OC)CN(C)C2=O,-0.3,0.8,3.0,0.0
COc1ccc(-c2ccc([C@@H]3[C@H]4CN(Cc5ccc(F)cc5)CC(=O)N4[C@H]3CO)cc2)cc1,-1.2,-0.2,1.4,x
CO[C@@H]1CN(C)C(=O)c2ccc(NC(=O)C3CCC3)cc2OC[C@@H](C)N(CC2CCCCC2)C[C@@H]1C,-1.4,-6.9,9.0,0.1
COCC(=O)N[C@H]1CC[C@@H](CC(=O)NCc2ccc(Cl)cc2)O[C@H]1CO,x,x,-5.0,0.0
C[C@@H]1CN([C@@H](C)CO)S(=O)(=O)c2ccc(C#Cc3ccncc3)cc2O[C@H]1CN(C)S(=O)(=O)c1ccc(F)cc1,-4.3,-6.0,2.4,-0.2
